GLA spleen mod: inhibits or activates alpha-galactosidase in human spleen homogenate; Potency, µM (titrated, usually from 80 µM), for the others: at the top dose activity change, negative = inhibition, hits mostly inhibitors; P06280; hit rate 0.008% among 240,000; human spleen homogenate, 4MU-alpha-Gal fluorescence, 40 min;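 also: potency is read from the fitted curve at half-maximal effect; 0% = enzyme with vehicle and -100% = no enzyme basal signal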
Target sequence (P06280 32-429 limits assumed): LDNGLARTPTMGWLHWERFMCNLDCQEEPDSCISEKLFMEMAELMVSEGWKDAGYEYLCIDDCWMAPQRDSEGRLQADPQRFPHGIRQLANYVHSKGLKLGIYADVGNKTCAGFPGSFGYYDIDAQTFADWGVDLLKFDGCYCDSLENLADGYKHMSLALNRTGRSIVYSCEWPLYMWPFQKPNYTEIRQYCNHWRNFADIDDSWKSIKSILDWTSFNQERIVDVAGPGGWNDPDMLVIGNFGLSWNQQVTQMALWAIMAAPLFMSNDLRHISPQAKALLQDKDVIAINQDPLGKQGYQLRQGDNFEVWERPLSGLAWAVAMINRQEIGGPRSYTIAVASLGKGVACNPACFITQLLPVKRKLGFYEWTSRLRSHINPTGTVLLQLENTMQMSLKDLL
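Human spleen homogenate (1 ug) as enzyme source, 4-methylumbelliferyl-alpha-D-galactopyranoside 1 mM final, citrate/phosphate pH 5.0 with 0.01% Tween-20. Compounds 40 min at 37C, NaOH/glycine stop; fluorescence Ex 365/Em 440, Hill-fit AC50.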
GLA inh pH 4.5: blocks human alpha-galactosidase A at pH 4.5; P06280; purified enzyme, 4-MU-alpha-Gal fluorescence, pH 4.5; activity change, negative = inhibition, % at 105 µM; 230,000 tested, under 10 active; AID 1467;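 also: 0% = full activity with enzyme and -100% = basal without enzyme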
GAA glycogen: GAA glycogen-cleavage inhibition or activation; P10253; recombinant GAA, glycogen substrate, Amplex Red glucose oxidase fluorescence; Potency, µM (titrated, usually from 76.4 µM), inactives show at the highest dose activity change, negative = inhibition, hits mostly inhibitors; hit rate 0.38% among 300,000; AID 2100;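 also: potency is read from the fitted curve at half-maximal effect; 0% = full enzyme reaction and -100% = no-enzyme basal signal; the screen sought inhibitors and activators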
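Recombinant enzyme (4 nM final) with compounds titrated up to 77 uM and bovine liver glycogen (30 ug) in citrate pH 5.0, 0.01% Tween-20, 37 C 40 min. Released glucose detected by Amplex Red/glucose oxidase (Ex 573/Em 610); AC50 from Hill fits.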
GAA spleen mod: inhibits or activates alpha-glucosidase in human spleen homogenate; Potency, µM (doses to about 79.9 µM), for the others: top-dose activity change, negative = inhibition, actives largely listed as inhibitors; hit rate 0.006% among 240,000; human spleen homogenate, 4-MU-alpha-glucoside fluorescence; AID 2112; P10253;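 also: potency is read from the fitted curve at half-maximal effect; 0% = enzyme with vehicle and -100% = no enzyme basal signal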
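Enzyme source: human spleen homogenate, 1 ug/well. Buffer 50 mM citric acid/K phosphate pH 5.0, 0.01% Tween-20. 4-MU-alpha-glucoside 1 mM; 37 C x 40 min; NaOH/glycine stop; fluorescence.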
N370S GC mod: inhibitors or activators of N370S glucocerebrosidase for Gaucher disease; Potency, µM (doses to about 59.4 µM), inactives show at the top dose activity change, negative = inhibition, usual class: inhibitors; N370S GC spleen homogenate, 4MU-glucoside fluorescence; hit rate 0.092% among 330,000;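 also: potency is read from the fitted curve at half-maximal effect; 0% = full enzyme activity and -100% = no enzyme basal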
GAA inhib: alpha-glucosidase (human) inhibition. hit rate 0.005% among 200,000. Potency, µM (titrated, usually from 76.9 µM), for inactives: at the highest dose activity change, negative = inhibition, usual class: inhibitors. purified human GAA, 4-MU-alpha-glucoside fluorescence. AID 1466;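 also: potency is read from the fitted curve at half-maximal effect; plate controls were uninhibited enzyme wells for no effect and no-enzyme background for full effect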
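qHTS format, compound range up to 77 uM. Human lysosomal enzyme at 4 nM, 400 uM 4-MU glucoside substrate, pH 5.0, 20 min room temperature; fluorescence after alkaline stop gives activity normalized to controls.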
* = called active by the depositor; [ ] = remark or other dose. Compounds with a hit are over-represented: about 0.41% of the library has one in this group of screens. Calls follow the shape of the dose curve; as a rule, active = well fitted curve in the direction sought with a large enough effect; inconclusive = small, poorly fitted or top-dose-only effect, or another doubt; inactive = no such curve, though single readings can be large; an effect the other way counts as inactive or inconclusive.

For CCc1c(C)c(C#N)c2nc3ccccc3n2c1Nc1c(C)n(C)n(-c2ccccc2)c1=O the results were GLA spleen mod 0%, GLA inh pH 4.5 -6, GAA glycogen 25µM*, GAA spleen mod 3%, N370S GC mod 10% and GAA inhib 4%.
Cc1nn(CC(=O)NCc2cccc(F)c2)c(=O)c2cccn12 was read as N370S GC mod 1%.
For C/C(=C\C(=O)c1ccccc1)Nc1ccc(O)cc1 the results were GLA spleen mod 0%, GLA inh pH 4.5 -1, GAA glycogen 40µM*, GAA spleen mod -5%, N370S GC mod -13% and GAA inhib -7%.
Screening O=C1c2ccccc2C(=O)N1CCc1c[nH]c2ccc(O)cc12 returned GLA spleen mod 1%, GLA inh pH 4.5 4, GAA glycogen 3.1µM*, GAA spleen mod 1%, N370S GC mod 5% and GAA inhib inconclusive.
Screening CC/C(=C\C(=O)c1ccncc1)Nc1ccc(O)cc1 returned GLA spleen mod 9%, GLA inh pH 4.5 -14, GAA glycogen 45µM*, GAA spleen mod -8%, N370S GC mod 3%[2.35 µM] and GAA inhib -8%.
COc1ccc(Cn2nnnc2C(C(C)C)N2CCN(c3ccccc3OC)CC2)cc1 (stereo unspecified) was read as GLA spleen mod -2%, GLA inh pH 4.5 -14, GAA glycogen -6%, GAA spleen mod -6%, N370S GC mod -5% and GAA inhib -3%.
CCOC(=O)c1c(C)n(-c2ccc(OC)cc2)c2ccc(O)c(CN(C)C)c12 was read as GLA spleen mod -2%, GLA inh pH 4.5 2, GAA glycogen -14%, GAA spleen mod -4% and N370S GC mod 4%.
For COCCCNC(=S)NNC(=S)Nc1ccccc1 the results were GLA spleen mod 2%, GLA inh pH 4.5 -5, GAA glycogen 6.3µM*, GAA spleen mod -2%, N370S GC mod -14% and GAA inhib -2%.
For CCOc1ccc(Nc2nc(Cc3nnc(SCC(=O)NCc4ccco4)n3CC)cs2)cc1 the results were GLA spleen mod 3%, GLA inh pH 4.5 -2, GAA glycogen 18µM*, GAA spleen mod 4%, N370S GC mod -5% and GAA inhib -4%.
For Oc1ccccc1N1CCN(c2ncccn2)CC1 the results were GLA spleen mod -24%, GLA inh pH 4.5 -3, GAA glycogen 7.9µM*, GAA spleen mod -2%, N370S GC mod 4% and GAA inhib 0%.
Screening COCCNc1c(-c2ccc(OC)cc2)nc2ccc(Cl)cn12 returned GLA spleen mod 4%, GLA inh pH 4.5 9, GAA glycogen 5µM*, GAA spleen mod 8%, N370S GC mod -24% and GAA inhib 7%.
Screening Cc1ccc(NC(=O)CC2S/C(=N/N=C/C=C/c3ccccc3)NC2=O)cc1Cl (stereo unspecified) returned GLA spleen mod -18%, GLA inh pH 4.5 -3, GAA glycogen 9%, GAA spleen mod -3%, N370S GC mod -3% and GAA inhib -10%.
Screening Cn1c(=O)c2c(nc(N/N=C/c3ccco3)n2C)n(C)c1=O returned GLA spleen mod 4%, GLA inh pH 4.5 8, GAA glycogen 8.9µM*, GAA spleen mod -2%, N370S GC mod 3% and GAA inhib inconclusive.
For Cc1c(C(=O)O)c2cc(O)ccc2n1-c1ccccc1 the results were GLA spleen mod -21%, GLA inh pH 4.5 5, GAA glycogen 25µM*, GAA spleen mod -6%, N370S GC mod -4% and GAA inhib -3%.
Screening CC(=O)Nc1ccc(Nc2nc(-c3ccccc3)nc3ccccc23)cc1 returned GLA spleen mod -4%, GLA inh pH 4.5 -9, GAA glycogen -11%, GAA spleen mod 1%, N370S GC mod 6.3µM* and GAA inhib 0%.
Screening CCCCC(=NCCO)C1=C(O)C(C(=O)OC)C(C)(C)CC1=O (stereo unspecified) returned GLA spleen mod 0%, GLA inh pH 4.5 4, GAA glycogen 1%, GAA spleen mod -4%, N370S GC mod 0% and GAA inhib -2%.
COc1cc(CNc2ccc3[nH]c(=O)[nH]c3c2)ccc1OCc1ccccc1F was read as GAA glycogen 5.6µM* and N370S GC mod -4%.
Screening O=C(/C=C/c1ccc(O)c(O)c1)O[C@@H](C(=O)O)[C@@H](OC(=O)/C=C/c1ccc(O)c(O)c1)C(=O)O returned GLA spleen mod -7%, GAA spleen mod -7% and N370S GC mod -26%.
Screening Cc1c(C(=O)NCCN2CCOCC2)oc2ccc(S(=O)(=O)N3CCCCCC3)cc12 returned GLA spleen mod -12%, GLA inh pH 4.5 -5, GAA glycogen 3%, GAA spleen mod -3%, N370S GC mod 16µM* and GAA inhib inconclusive.
For COc1cc(NC(=O)N2c3ccccc3Sc3ccccc32)c(C(=O)O)cc1OC the results were N370S GC mod 7%.
Cc1cc(NC(=O)CN2CCN(S(=O)(=O)c3ccc(Cl)cc3)CC2)no1 was read as GLA spleen mod 1%, GLA inh pH 4.5 2, GAA glycogen 1%, GAA spleen mod -4%, N370S GC mod -3% and GAA inhib -6%.
`Cn1c(SCc2ccccc2)nnc1-c1ccco1` gave GLA spleen mod 5%, GLA inh pH 4.5 5, GAA glycogen -8%, GAA spleen mod 3%, N370S GC mod 5% and GAA inhib -3%.
Screening CCOC(=O)C1CCCN(c2c(C(=O)c3ccc(OCC)cc3)cnc3ccccc23)C1 (stereo unspecified) returned GAA glycogen 11µM*.
For Cc1cc(O)c(N)c(C)c1Cl the results were GLA spleen mod 1%, GLA inh pH 4.5 4[21.1 µM], GAA glycogen 8.9µM*, GAA spleen mod 3%, N370S GC mod -5% and GAA inhib 0%.
`Cc1cc(C(=O)NNC(=S)Nc2ccccc2)nn1C` gave GLA spleen mod 3%, GLA inh pH 4.5 -10, GAA glycogen 3.5µM*, GAA spleen mod -5%, N370S GC mod -1% and GAA inhib 12%.
Screening Cn1c(-c2ccc3c(c2)OCO3)cnc1NCc1ccc(Cl)cc1 returned GLA spleen mod -3%, GLA inh pH 4.5 -8, GAA glycogen inconclusive, GAA spleen mod -23%, N370S GC mod 6% and GAA inhib 1%.
COc1ccc(-n2sc3c(c2=S)-c2cc(OC)ccc2NC3(C)C)cc1 was read as GLA spleen mod 7%, GLA inh pH 4.5 0, GAA glycogen inconclusive, GAA spleen mod -17%, N370S GC mod 2% and GAA inhib 1%.
Screening COCCN=c1scc(-c2ccco2)n1/N=C/c1ccc(O)c(O)c1O returned GLA spleen mod -8%, GLA inh pH 4.5 -11, GAA glycogen 2%, GAA spleen mod -3%, N370S GC mod -9% and GAA inhib -3%.
